Structures are written as SMILES. Where “and” joins values, the source holds several entries; their conditions need not be identical. Identical values can stand only once. Inconclusive results are not listed. Calls of active or inactive are those of the source. Calls follow the shape of the dose curve; as a rule, active = well fitted cell-killing curve with a large enough effect; inconclusive = small, poorly fitted or top-dose-only effect, or effect the other way; inactive = flat fitted curve, though single readings scatter.

Experiment in all cases: Primary qHTS to identify gynecologic anti-cancer compounds using libraries of approved drugs and bioactive compounds (AID 1345084); also: nearly all actives have a fitted effect of over 55% in size
In general terms: Quantitative high-throughput screening tests each substance at several concentrations.

Assay [1] relates to HeLa. The conditions noted are these: Gynecologic cancer cell panel viability, ATPlite luminescence, 48 h; series mostly up to 57.5 µM. The gist of the method:
(§1)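 Measured: luminescence after ATPlite addition (15 min, RT). Exposure: 48 h, 37 C, 5% CO2.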
In general terms: In ATP-based viability assays light output follows the ATP content of the culture.

Assay [2] deals with JEG-3. As to conditions: Gynecologic cancer cell panel viability, ATPlite luminescence, 48 h; series mostly up to 57.5 µM. The gist of the method: as §1
Assay [3] concerns PA-1. The conditions noted are these: Gynecologic cancer cell panel viability, ATPlite luminescence, 48 h; series mostly up to 57.5 µM. The gist of the method: as §1
Assay [4] deals with Tov-21-G. The conditions noted are these: Gynecologic cancer cell panel viability, ATPlite luminescence, 48 h; series mostly up to 57.5 µM. The gist of the method:
as §1

Assay [5] relates to Tov112D. As to conditions: Gynecologic cancer cell panel viability, ATPlite luminescence, 48 h; series mostly up to 57.5 µM. The gist of the method:
as §1

In assay [6] the test system is OV90. As to conditions: Gynecologic cancer cell panel viability, ATPlite luminescence, 48 h; series mostly up to 57.5 µM. The procedure, abridged: as §1
The test system of assay [7] is Es-2. The conditions noted are these: Gynecologic cancer cell panel viability, ATPlite luminescence, 48 h; series mostly up to 57.5 µM. The gist of the method: as §1
The test system of assay [8] is Hek293T. As to conditions: Gynecologic cancer cell panel viability, ATPlite luminescence, 48 h, control line for the selectivity index; series mostly up to 57.5 µM. The gist of the method: as §1
The test system of assay [9] is CASKI. As to conditions: Gynecologic cancer cell panel viability, ATPlite luminescence, 48 h; series mostly up to 57.5 µM. The procedure, abridged:
as §1

In assay [10] the test system is SKOV3. As to conditions: Gynecologic cancer cell panel viability, ATPlite luminescence, 48 h; series mostly up to 57.5 µM. The procedure, abridged:
as §1
Potency is read from the fitted curve at half-maximal effect.

With `CNCCCCOc1ccccc1Cc1ccccc1`, the Potency result in assay [1], in [2], in assay [3], in [4] and in assay [5] was “inactive” each time.
Take `CN(C)CCOC(c1ccc(Cl)cc1)c1ccccn1` (stereo unspecified): in assay [2], the Potency entry was “inactive”.
On to `CN1CCN(CCC(=O)N2c3ccccc3Sc3ccc(C(F)(F)F)cc32)CC1`, for which the Potency result in [1] was “inactive”. Moreover, the Potency in assay [6] is 15.8 µM (active).
With `CC[C@]12CCCN3CCc4c(n(c5ccccc45)C(=O)C1)[C@@H]32`, the Potency entry in [7], in assay [2] and in assay [6] was “inactive” throughout. Further, the Potency in [3] was 20 µM (active); in assay [5], 28.2 µM (active) and 31.6 µM (active).
With `CCN(CC)CCNc1ccc(CO)c2sc3ccccc3c(=O)c12`, the Potency result in assay [1] was “inactive”. Moreover, the values for the Potency in assay [8], in [6] and in [3] were 35.5 µM (active), 35.5 µM (active) and 28.2 µM (active), respectively.
`CCc1nn(CCCN2CCN(c3cccc(Cl)c3)CC2)c(=O)n1CCOc1ccccc1`: the Potency entry in assay [9], in assay [7], in assay [8], in assay [2], in assay [10] and in [4] was “inactive” in each case. The Potency entry in [5] was “inactive”.
With `CCCCCCCCNC(C)C(O)c1ccc(SC(C)C)cc1` (stereo unspecified), the Potency entry in assay [1] and in assay [5] was “inactive” each time.
Take `O[C@@H](c1cc(C(F)(F)F)nc2c(C(F)(F)F)cccc12)[C@H]1CCCCN1`: the Potency in assay [10] is 25.1 µM (active).
Regarding `NC(=O)n1c(O)c(C(=O)c2cccs2)c2cc(Cl)ccc21`, the Potency result in [9], in assay [7], in assay [8], in [2], in [6] and in assay [10] was “inactive” in each case. Moreover, the Potency result in assay [4] and in assay [5] was “inactive” each time.
Consider `CCN(CC)CCOc1ccc2c(c1)C(=O)c1cc(OCCN(CC)CC)ccc1-2`, for which the Potency entry in assay [1] was “inactive”. For the same compound, the Potency is 12.6 µM (active) in assay [6] and 22.4 µM (active) in assay [4].
For `CCCCNc1ccc(C(=O)OCCOCCOCCOCCOCCOCCOCCOCCOCCOC)cc1`, the Potency entry in [9], in [1], in assay [2], in [4] and in [5] was “inactive” throughout.
With `CCN(CC)CCOC(=O)C(Cc1cccc2ccccc12)CC1CCCO1` (stereo unspecified), the Potency entry in assay [7], in assay [1], in [8], in [2], in [3] and in assay [4] was “inactive” in each case. Also, the Potency entry in [5] was “inactive”.
Consider `Nc1nc(Cl)nc2c1ncn2[C@@H]1O[C@H](CO)[C@@H](O)[C@@H]1F`, for which the Potency in [7] was 0.316 µM (active); in assay [2], 11.2 µM (active); in assay [6], 0.398 µM (active); in assay [3] it was 1.26 µM (active); in assay [5], 0.316 µM (active). Besides, in [1], the Potency result is “inactive”.
`CCCCCCCCCCCCOCCOCCOCCOCCOCCOCCOCCOCCOCCO`: the Potency entry in assay [2], in assay [4] and in [5] was “inactive” each time. The Potency in assay [6] was 28.2 µM (active).
`O=c1[nH]c(=O)n([C@H]2C[C@H](O)[C@@H](CO)O2)cc1F`: the Potency was 5.01 µM (active) in assay [1], 7.94 µM (active) in [6], 7.94 µM (active) in [10] and 1 µM (active) in assay [5]. Further, the Potency result in assay [8] is “inactive”.
On to `CCOC(=O)[C@@](C)(N)Cc1ccc(O)c(O)c1`, for which the Potency entry in assay [7], in assay [1], in assay [8], in assay [2], in assay [6] and in [3] was “inactive” throughout. The Potency result in assay [4] and in assay [5] was “inactive” in each case.
Turning to `CCC(CC)(CC(=O)Nc1cccc(/C=C/c2nc(C3CCC3)cs2)c1)C(=O)O`, the Potency result in assay [9], in [10] and in assay [5] was “inactive” throughout.
As for `CCN1/C(=C/C=C/c2sc3ccccc3[n+]2CC)Sc2ccccc21`, the Potency in assay [7] was 2.51 µM (active); in [1], 0.891 µM (active); in [8], 2 µM (active); in assay [6], 2.24 µM (active); in [3], 1.41 µM (active); in assay [10], 0.126 µM (active). For the same compound, the values for the Potency in [4] and in assay [5] were 0.891 µM (active) and 3.16 µM (active), respectively.
Regarding `O=C(Nc1ncc([N+](=O)[O-])s1)c1cccs1`, the Potency result in assay [2] and in [10] was “inactive” each time. Besides, the Potency in assay [6] was 20 µM (active).
Regarding `CN1CCC[C@@H]1CCO[C@](C)(c1ccccc1)c1ccc(Cl)cc1`, in assay [1], the Potency result was “inactive”. The results for the Potency in [2], in assay [6] and in assay [10] were 20 µM (active), 11.2 µM (active) and 22.4 µM (active), respectively.
Turning to `O=C1C(O)=C(O)C(=O)C(O)=C1O`, the Potency result in [9], in assay [7], in assay [8], in assay [2], in assay [6] and in assay [10] was “inactive” throughout. Also, the Potency entry in assay [4] was “inactive”.
On to `Oc1c(Cl)cc(Cl)c(Cl)c1Cc1c(O)c(Cl)cc(Cl)c1Cl`, for which the Potency result in assay [9] and in assay [4] was “inactive” throughout. For the same compound, the Potency in assay [8] was 8.91 µM (active); in [6], 10 µM (active); in assay [3], 11.2 µM (active).
As for `Cc1cc(-c2ccccc2)nnc1NCCN1CCOCC1`, the Potency entry in [9], in assay [1], in assay [8], in assay [2], in assay [6] and in assay [3] was “inactive” in each case. The Potency entry in assay [10], in assay [4] and in [5] was “inactive” in each case.
As to `Cc1ccc2c(Br)cc(Br)c(O)c2n1`, the Potency result in assay [1] was “inactive”. For the same compound, the results for the Potency in assay [3], in assay [10] and in assay [4] were 10 µM (active), 15.8 µM (active) and 17.8 µM (active), respectively.

Source of the values: PubChem BioAssay (NCATS).
